Experimental data reported in PubChem BioAssay (NCI).
Where “and” joins values, the source holds several entries; their conditions need not be identical. Identical values can stand only once. The panel holds about 83,000 compounds, 20% with a hit somewhere; the sample as a whole holds those more often.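 In brief: 96-well plates, 48 h treatment, single concentration, percent growth endpoint.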 Calls of active or inactive are those of the source. Rule for the calls: active = growth percent below 10; inactive = the rest.

The molecules below were run on MCF7 breast (assay: NCI-60 one-dose screen, 48 h (100 = growth as untreated, 0 = no growth, -100 = all killed)). Conditions: 10 µM unless noted.

| SMILES | growth |
| --- | --- |
| CCOc1cc2c(cc1O)C=C[C@@H]1[C@@H]2CC[C@]2(C)[C@@H](O)CC[C@@H]12 | -21% [100 µM] (active) and -100% [100 µM] (active) |
| N/N=C(\C(=O)Nc1ccc([N+](=O)[O-])cc1)C(C1=Nc2cc([N+](=O)[O-])ccc2NC1)[N+](=O)[O-] (stereo not drawn) | 45.9% [100 µM] (inactive) and 33.8% [100 µM] (inactive) |
| N#Cc1nc(-c2cccc(-c3nc(C#N)c(N)o3)n2)oc1N | 58.8% [100 µM] (inactive) and -19.4% [100 µM] (active) |
| CC(C)CCCC(C)[C@H]1CC[C@H]2[C@@H]3CC[C@H]4C[C@@H](CCC=C(c5cc(Cl)c(O)c(C(=O)O)c5)c5cc(Cl)c(O)c(C(=O)O)c5)CC[C@]4(C)[C@H]3CC[C@]12C (stereo partly drawn) (tested in a mixture with another compound) | 97.3% [50 µM] (inactive) |
| COc1c2c(c3c(c1OC)c(=O)c1ccccc1n3C)OCO2 | 81.3% [100 µM] (inactive) |
| OCc1ccccc1OC1OC(CO)C(O)C(O)C1O (stereo not drawn) | 120% [100 µM] (inactive) and 82.9% [100 µM] (inactive) |
| C/C(=C\COc1cc(O)c2c(c1)C(=O)c1cc(C)cc(O)c1C2=O)CCC1OC1(C)C (stereo not drawn) | 20.6% [100 µM] (inactive) and 2.66% [100 µM] (active) |
| C=C1C(=O)O[C@H]2C[C@@]3(C)[C@H](O)CCC(=C)[C@@H]3[C@@H](OC(C)=O)[C@H]12 | -83.4% [100 µM] (active) and -77.4% [100 µM] (active) |
